High-throughput results deposited in PubChem BioAssay by National Center for Advancing Translational Sciences (NCATS).
JMJD2A Tudor – qHTS Assay for Inhibitors of JMJD2A-Tudor Domain; Lysine-specific demethylase 4A (Homo sapiens), O75164; AID 504339, 2011; 4.4% of 390,000 active; AlphaScreen JMJD2A-Tudor / H3K4me3 peptide binding; Potency, µM (top dose mostly 114 µM), without a hit: at the top dose activity change, negative = inhibition, actives largely listed as inhibitors; note: % is set by controls: 0 for no effect and ±100 for the full control effect; nearly all actives have a fitted effect of over 50% in size
HP1b binding inh – HTS for Inhibitors of HP1-beta Chromodomain Interactions with Methylated Histone Tails; Chromobox protein homolog 1 (Homo sapiens), P83916; AlphaScreen HP1-beta / biotin-H3K9me3 peptide binding; Potency, µM (highest dose often 114 µM), for the others: top-dose activity change, negative = inhibition, most hits filed as inhibitors; 0.56% of 390,000 active; AID 540317, 2011; note: nearly all actives have a fitted effect of over 70% in size
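Compound inhibition of the preformed complex between 50 nM HP1-beta and 50 nM biotinylated H3K9me3 peptide was read by AlphaScreen. Buffer was PBS pH 7.4 with 0.01% Tween-20. Incubations ran 30 min at room temperature, with 10 ug/mL donor/acceptor beads.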
BAZ2B block – qHTS Assay for Inhibitors of BAZ2B | AID 504333, 2011 | Potency, µM (top dose mostly 114 µM), for inactives: at the highest dose activity change, negative = inhibition, hits mostly inhibitors | 4.4% of 360,000 active | AlphaScreen BAZ2B-H3K14Ac peptide displacement; note: % is set by controls: 0 for no effect and ±100 for the full control effect; nearly all actives have a fitted effect of over 60% in size
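Complex of BAZ2B and biotin-H3K14Ac (50 nM apiece) forms over 30 min at RT, then faces library compounds up to 110 uM for another 30 min; AlphaScreen beads added, 20 min dark incubation, luminescence read.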
G9a block – qHTS Assay for Inhibitors of Histone Lysine Methyltransferase G9a. Potency, µM (series often up to 102 µM), for inactives: at the top dose activity, negative = inhibition, actives largely listed as inhibitors. 8.8% of 350,000 active. G9a H3K9 monomethylation, AlphaScreen, 2 h. Histone-lysine N-methyltransferase EHMT2 (Homo sapiens), Q96KQ7; note: % is set by controls: 0 for no effect and ±100 for the full control effect; nearly all actives have a fitted effect of over 75% in size
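Quantitative HTS format: methyltransferase activity on a biotin-tagged H3K9 peptide is measured by AlphaScreen, using a rabbit anti-monomethyl-H3K9 antibody with streptavidin donor and anti-IgG acceptor beads. Final levels are 20 nM enzyme, 500 nM peptide, 20 uM SAM; 2 h RT.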
Sfp PPTase inh – qHTS Assay for Inhibitors of Bacillus subtilis Sfp phosphopantetheinyl transferase (PPTase) | Biochemical Sfp PPTase activity, qHTS | AID 1490, 2009 | 4'-phosphopantetheinyl transferase ffp (Bacillus subtilis), Q9F4F7 | 3.5% of 310,000 active | Potency, µM, without a hit: largest response in the series, negative = inhibition, usual class: inhibitors;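 note: the enzyme is Sfp with the accession as filed and its product quenches rhodamine fluorescence; 0% = enzyme reaction without inhibitor and -100% = no enzyme wells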
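Step 1, compound plus 15 nM Sfp-PPTase, 15 min, room temperature. Step 2, add rhodamine-CoA (5 uM) and BHQ-2-YbbR (12.5 uM). Step 3, read 525/598 nm fluorescence at 0 and 30 min.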
* hit, by the source's call; ? = inconclusive; · = no result shown; [ ] = another dose, or the depositor's remark. This is a sample that favours compounds with a hit; in the whole collection about 12% have one here. Calls come from the whole dose curve; as a rule, active = well fitted curve in the direction sought with a large enough effect; inconclusive = small, poorly fitted or top-dose-only effect, or another doubt; inactive = no such curve, though single readings can be large; an effect the other way counts as inactive or inconclusive. Potency is the fitted concentration of half-maximal effect.

SMILES	JMJD2A Tudor	HP1b binding inh	BAZ2B block	G9a block	Sfp PPTase inh
CCOC1=NN(c2ccccc2)C(=O)/C1=C\N(C)C	-3%	46%	-23%	?	-4%
O=S(=O)(/N=C(/Nc1ccccc1)C(F)(F)F)c1ccccc1	-21%	20%	7%	-15%[59 µM]	10%
CCCc1[nH]nc2c1C(c1ccc(OCCN3CCOCC3)c(OC)c1)C(C#N)=C(N)O2 (centres undefined)	-7%	28%	-6%	?	-13%
CCOc1cccc(-c2nnc3sc(C4CCCCC4)nn23)c1	-25%	?	-5%	35µM*	?
Cc1ccc(NS(=O)(=O)N(C)C)cc1	-13%	21%	1%	16%[59 µM]	12%
CCc1ccc(OCC2Cn3c(nc4c3c(=O)[nH]c(=O)n4C)O2)cc1 (centres undefined)	?	26%	?	·	12%
C/C(=N\NS(=O)(=O)c1ccc(Br)cc1)c1ccc(-n2ccnc2)cc1	7%	45%	-11%	?	·
Cc1cc(C)nc(SCC(=O)OCC(=O)N(C)c2c(N)n(Cc3ccccc3)c(=O)[nH]c2=O)n1	-9%	5%	2%	-23%	0%
CCCCn1c(N)c(N(CCC(C)C)C(=O)C2=NN(c3cc(C)ccc3C)C(=O)CC2)c(=O)[nH]c1=O	-1%	55%	12%	40µM*	·
CCCCn1c(N)c(N(CC(C)C)C(=O)c2cc(-c3ccncc3)nc3ccccc23)c(=O)[nH]c1=O	-17%	13%	2%	56µM*	·
CCN(CC)Cc1cc(NC2=NS(=O)(=O)c3ccccc32)ccc1OC(=O)C(C)C	-8%	45%	2%	?	7%
O=C(CCn1ccnc1)Nc1nc2ccccc2[nH]1	-1%	43%	?	-2%	-17%
O=C(CN1CCN(S(=O)(=O)c2ccc(F)cc2)CC1)c1ccc(O)c(O)c1	?	18%	?	20µM*	18µM*
O=C(NNc1nc(=O)c2cccnc2s1)c1ccccc1O	50µM*	-5%	·	50µM*	20%
CN1C(=O)C(=O)N(c2cccc(C(F)(F)F)c2)C1=O	4%	32%	·	·	·
O=C(NCc1cccs1)c1cnc(Cl)c(Cl)c1	9%	36%	6%	30%	5%
O=c1oc2ccccc2c2c1C1O[C@](c3ccsc3)(Cc3ccccc31)O2	·	·	8.9µM*	·	-12%
O=C1Nc2ccc(S(=O)(=O)Nc3ccccc3O)c3cccc1c23	-22%	19%	-26%	13µM*	·
CCOC(=O)C1CCCN(C2=NC(=O)/C(=C/c3ccc(N(C)C)cc3)S2)C1 (centres undefined)	-26%	35%	45µM*	40µM*	-12%
O=c1cc(-c2ccccc2)[nH]c2[nH]n(-c3ccccc3)c(=O)c12	-31%	-8%	?	45µM*	3%
CN(C)c1ccc(C(CNS(=O)(=O)c2ccc3ccccc3c2)N2CCOCC2)cc1 (centres undefined)	?	?	50µM*	14%[0.501 µM]	·
O=C(Cc1ccc(S(=O)(=O)N2CCOCC2)s1)Nc1ccc(S(=O)(=O)N2CCCCC2)cc1	-23%	-3%	5%	45µM*	·
CCNC(=O)NC(=O)CSc1nc2ccccc2n1CC(C)C	-35%	14%	-3%	?	15%
O=c1[nH]c2cc3c(cc2cc1CN(Cc1nnnn1CC1CCCO1)C1CCCC1)OCO3 (centres undefined)	-4%	14%	-8%	13µM*	0%
Cc1ccc(Cn2c(O)c(N=NC(=S)Nc3ccccc3F)c3cc(S(=O)(=O)N4CCOCC4)ccc32)cc1	-28%	13%	-17%	?	21%
SMILES	JMJD2A Tudor	HP1b binding inh	BAZ2B block	G9a block	Sfp PPTase inh
O=C(CN1CCN(c2ccccc2)CC1)Nc1ccccc1Cl	-10%	27%	?	-40%	-1%
COc1ccc(NC(=O)CN(C)C(=O)c2cccc(-n3cccc3)c2)cc1	22µM*	25µM*	11µM*	45µM*	·
CCOC(=O)C1C(=O)C(C(C)=O)C(=O)CC1CC(C)SCC (centres undefined)	89µM*	-2%	-9%	?	-12%
COc1ccc(Cl)cc1NC(=S)NCc1cccnc1	-2%	46%	-22%	-30%	11%
COc1cccc(OC)c1OCCCCc1c(C)n[nH]c1C	-12%	9%	-34%	?	-9%
CN1CCN(c2ccc(NC(=O)c3ccc(Cl)cc3)cn2)CC1	-6%	9%	-26%	?	13%
CCCCN1CN=C(Nc2nc3ccccc3o2)NC1	-14%	12%	1%	·	-2%
CN(C)CCCN(C(=O)c1cc2cc([N+](=O)[O-])ccc2s1)c1nc2cc3c(cc2s1)OCCO3	?	-33%	?	20µM*	·
O=C(CSc1nc2ccccc2c(=O)n1Cc1ccccc1)Nc1ccc(Br)cc1C(=O)O	-28%	11%	50µM*	?	16%
CCOC(=O)C1(CCCCCCOc2ccc(Cl)cc2)CO1 (centres undefined)	·	·	261%	230%[59 µM]	12%
Cc1ccccc1N1CCN(Cc2ccc(Br)o2)CC1	1µM*	?	56µM*	10µM*	-21%
CCCCc1cc(=O)oc2cc(OC3CCCCC3=O)ccc12 (centres undefined)	-10%	25%	1%	?	6%
Cc1cc(C(=O)O)c(CCCN)s1	-12%	39%	-21%	-40%	8%
CCOc1ccc(NC(=O)c2ccc(NC(=O)c3cn4c5c(c(N6CCN(C)CC6)c(F)cc5c3=O)OCC4C)cc2)cc1 (centres undefined)	-11%	7%	-32%	50µM*	-9%
CCN(CCC(=O)O)c1ccccc1	?	11%	?	?	-20%
CCOc1cc(C(=O)Nc2ccc3nc(N4CCN(C)CC4)cc(C)c3c2)cc(OCC)c1OCC	-4%	18%	-1%	2%[59 µM]	·
COc1cc(OC)c(NC(C)C(=O)NCc2ccccc2)cc1Cl (centres undefined)	-28%	14%	?	?	?
CCn1c(CNC(=O)COc2ccc(C(C)C)cc2)nnc1SCC(=O)Nc1cc(F)ccc1C	28µM*	18%	-33%	?	13%
O=C1c2nccnc2C(=O)N1c1ccc(C(F)(F)F)cc1	-14%	25%	-39%	50µM*	9%
COc1cc(/C=N/O)ccc1OCc1ccc(Cl)cc1	·	·	-11%	·	-27%
COc1ccc(C(c2nnnn2C(C)(C)C)N2CCN(c3nc4ccccc4s3)CC2)cc1OC (centres undefined)	14%[11.4 µM]	-11%	79µM*	-41%	4%
O=[N+]([O-])c1ccccc1N=NNc1ccccc1	20µM*	?	·	·	·
O=C(c1cccs1)N1N=C(c2ccccc2)CC1c1ccccc1 (centres undefined)	-9%	32%	-2%	3%[59 µM]	40µM*
COCCCNC(=O)c1ccc2c3c(onc13)-c1ccccc1C2=O	50µM*	?	20µM*	·	56µM*
CC(c1ccccc1)C1OCC(C[N+]2(C)CCCCC2)O1 (centres undefined)	56µM*	?	-19%	?	6%
CCN(CC(=O)NCc1ccc(F)cc1)Cc1cc(=O)n2ccsc2n1	-23%	26%	-24%	45µM*	17%
Cc1ccc(C)c(NC(=O)CSc2nnc(-c3cc4occc4n3C)n2-c2ccccc2C)c1	?	0%	?	?	·
